# From the antibiotic and cytotoxicity screens of Wong et al. (2023)
# Among all 39,000 compounds or so, about 3,300 (8.5%) were called active. This is one part of a sample in which actives are shown more often than they occur.
# Tested on: HepG2
# Experiment: cytotoxicity call (relative viability < 0.9)
# Details: 10 µM
row,Compound,cytotoxicity call
1,C[N+](C)(C)C[C@@H](O)CC(=O)O,inactive
2,O=C(N[C@H]1CC=CC[C@H](CC(=O)N(CCO)Cc2ccccc2)C(=O)N[C@H](Cc2ccccc2)COC1=O)OCC1c2ccccc2-c2ccccc21,inactive
3,Cc1noc(C)c1NC(=O)N[C@@H]1CC[C@@H](CC(=O)NCCCN(C)C)O[C@@H]1CO,inactive
4,C[C@H]1CCCCO[C@@H](CN(C)C(=O)Nc2ccc3c(c2)OCO3)[C@@H](C)CN([C@@H](C)CO)C(=O)c2cc(NC(=O)Nc3ccccc3)ccc2O1,inactive
5,Cc1cccc(CN(C)C[C@@H]2Oc3ncc(-c4cc5ccccc5o4)cc3C(=O)N([C@H](C)CO)C[C@@H]2C)c1,active
6,O=C(C[C@H]1C[C@H]2c3cc(NC(=O)NC4CCCC4)ccc3O[C@H]2[C@@H](CO)O1)NCc1ccc(Oc2ccccc2)cc1,inactive
7,COc1ccc(S(=O)(=O)Nc2ccc3c(c2)C(=O)N([C@H](C)CO)C[C@@H](C)[C@@H](CN(C)C(=O)NC(C)C)O3)cc1,inactive
8,COc1ccc(CN(C)C[C@H]2OCCCC[C@@H](C)Oc3ccc(NC(=O)C4CCCCC4)cc3C(=O)N([C@H](C)CO)C[C@H]2C)cc1,inactive
9,C[C@@H]1CN([C@H](C)CO)C(=O)c2ccccc2-c2ccccc2CO[C@@H]1CN(C)S(=O)(=O)c1ccc(C(F)(F)F)cc1,inactive
10,C[C@H]1CN([C@@H](C)CO)C(=O)c2cccc(NC(=O)NC3CCCCC3)c2O[C@@H]1CN(C)C(=O)Nc1ccc(C(F)(F)F)cc1,inactive
11,C[C@H]1CCCCO[C@@H](CN(C)CC2CCCCC2)[C@@H](C)CN([C@@H](C)CO)C(=O)c2cc(NC(=O)Nc3ccccc3)ccc2O1,active
12,Cc1ccc(Oc2ccccc2)c(NC(=O)c2ccccc2)c1,active
13,CO[C@@H]1[C@H](O[P@@](=O)(S)OC[C@H]2O[C@@H](n3cnc4c(N)ncnc43)C[C@@H]2O)[C@@H](CO)O[C@H]1n1ccc(=O)[nH]c1=O,active
14,COc1ccc(CNC(=O)c2cc3c(c(-c4cccc(-c5ccc(C#N)cc5)c4)n2)[C@H](CCO)N([S@@](=O)C(C)(C)C)C3)cc1,inactive
15,C[C@@H]1CN([C@@H](C)CO)C(=O)c2cc(NS(C)(=O)=O)ccc2O[C@H]1CN(C)C(=O)Nc1ccc2c(c1)OCO2,inactive
16,NC(=O)N1C(=O)[C@H]2[C@H](C1=O)[C@H]1C=C(CCCO)[C@@H]2[C@H](c2cccs2)N1Cc1cc2c(cc1Br)OCO2,inactive
17,NS(=O)(=O)OC[C@H]1C[C@@H](Nc2ccnc3cc(-c4cccc(SC(F)(F)F)c4)nn23)[C@H](O)[C@@H]1O,active
18,COc1ccc(COC[C@]23N=C4SCCCN4[C@H](c4ccccc4O2)[C@H]3COC(=O)c2ccccc2)cc1,inactive
19,C[C@@H]1CN([C@H](C)CO)C(=O)Cc2cc(NC(=O)Cn3cnnn3)ccc2O[C@H]1CN(C)Cc1ccc(Oc2ccccc2)cc1,inactive
20,C[C@@H]1CCCCO[C@H](CN(C)CC2CC2)[C@@H](C)CN([C@H](C)CO)C(=O)c2cc(NC(=O)Nc3ccc(F)cc3)ccc2O1,inactive

row,Compound,cytotoxicity call
1,COc1ccc(S(=O)(=O)Nc2ccc3c(c2)C(=O)N([C@H](C)CO)C[C@H](C)[C@@H](CN(C)Cc2ccc4c(c2)OCO4)OCCCC[C@@H](C)O3)cc1,inactive
2,O=C(C1=C[C@H](c2ccc(Br)cc2)C[C@H](OCc2ccc(CO)cc2)O1)N1CCN(Cc2ccccc2)CC1,inactive
3,C[C@@H]1CCCCO[C@@H](CN(C)C(=O)Nc2ccc(F)cc2)[C@@H](C)CN([C@H](C)CO)C(=O)c2cc(NC(=O)Nc3ccc(F)cc3)ccc2O1,inactive
4,C[C@@H]1CN([C@H](C)CO)C(=O)CCCn2cc(nn2)CO[C@H]1CN(C)C(=O)Nc1ccc2c(c1)OCO2,inactive
5,Cc1noc(C)c1NC(=O)N(C)C[C@H]1Oc2ccc(NS(C)(=O)=O)cc2C(=O)N([C@H](C)CO)C[C@H]1C,inactive
6,COc1ccc(S(=O)(=O)N(C)C[C@H]2Oc3c(NC(=O)Nc4cccc5ccccc45)cccc3C(=O)N([C@@H](C)CO)C[C@H]2C)cc1,inactive
7,NNC(=O)CCCCCCC(=O)NO,inactive
8,C[C@@H]1CCCCO[C@@H](CN(C)C(=O)Nc2cccc3ccccc23)[C@@H](C)CN([C@H](C)CO)C(=O)c2cc(NC(=O)C3CCCCC3)ccc2O1,inactive
9,CO[C@H](CN(C)S(=O)(=O)c1ccc(F)cc1)[C@H](C)CN([C@@H](C)CO)S(=O)(=O)c1cccc(Cl)c1,inactive
10,C[C@@H]1CN([C@H](C)CO)C(=O)c2cc(NS(=O)(=O)c3cn(C)cn3)ccc2O[C@@H]1CN(C)C(=O)Nc1ccc(F)cc1,inactive
11,COc1ccc(S(=O)(=O)Nc2ccc3c(c2)C(=O)N([C@H](C)CO)C[C@H](C)[C@H](CN(C)Cc2ccc(Cl)c(Cl)c2)OCCCC[C@H](C)O3)cc1,inactive
12,CCC(=C(c1ccccc1)c1ccc(OCCN(C)C)cc1)c1ccccc1.O=C(O)CC(O)(CC(=O)O)C(=O)O,inactive
13,C[C@@H]1CN([C@H](C)CO)C(=O)c2cc(NC(=O)Nc3ccccc3)ccc2O[C@@H]1CN(C)C(=O)Nc1ccc(C(F)(F)F)cc1,inactive
14,CN1CCN(C(=O)C[C@@H]2CC[C@H]3[C@@H](COc4ccc(NC(=O)C5CCOCC5)cc4C(=O)N3C)O2)CC1,inactive
15,CCS(=O)(=O)NCC[C@H]1CC[C@H](NS(=O)(=O)c2ccccc2C)[C@@H](CO)O1,inactive
16,C[C@H]1CN([C@@H](C)CO)C(=O)Cc2cc(NC(=O)C3CCCCC3)ccc2O[C@@H]1CN(C)Cc1ccc(C(F)(F)F)cc1,active
17,C[C@@H]1CN([C@@H](C)CO)C(=O)c2cc(Br)cnc2O[C@@H]1CN(C)C(=O)CN1CCOCC1,inactive
18,C[C@@H]1CCCCO[C@@H](CN(C)S(=O)(=O)c2cccs2)[C@@H](C)CN([C@H](C)CO)C(=O)c2cc(NC(=O)CCCCCC(=O)Nc3ccccc3N)ccc2O1,inactive
19,O=C(C[C@@H]1CC[C@H]2[C@@H](COC[C@@H](O)CN2S(=O)(=O)c2cccc(F)c2)O1)NCc1ccncn1,inactive
20,O=C(C[C@@H]1C[C@@H]2c3cc(NS(=O)(=O)c4ccc(F)cc4)ccc3O[C@@H]2[C@H](CO)O1)NCc1ccccc1,inactive

row,Compound,cytotoxicity call
1,O=C(C[C@H]1C[C@@H]2c3cc(NC(=O)NC4CCCC4)ccc3O[C@@H]2[C@@H](CO)O1)NCc1ccc(-c2ccccc2)cc1,active
2,Cc1ccc(S(=O)(=O)Nc2ccc3c(c2)C(=O)N([C@H](C)CO)C[C@H](C)[C@@H](CN(C)Cc2ccc4c(c2)OCO4)OCCCC[C@H](C)O3)cc1,inactive
3,Nc1ccc(-n2cc(CCC(=O)NO)nn2)cc1,inactive
4,C[C@@H]1CN([C@H](C)CO)C(=O)c2cc(NS(=O)(=O)c3cccs3)ccc2O[C@@H](C)CCCCO[C@H]1CN(C)Cc1ccccc1,inactive
5,C[C@H]1CN([C@@H](C)CO)C(=O)c2ccccc2-c2ccccc2CO[C@@H]1CN(C)C(=O)Nc1ccccc1C(F)(F)F,inactive
6,Cc1ccc(S(=O)(=O)Nc2ccc3c(c2)C(=O)N([C@@H](C)CO)C[C@@H](C)[C@H](CN(C)S(=O)(=O)c2cn(C)cn2)O3)cc1,inactive
7,COc1ccccc1OCCNCC(O)COc1cccc2[nH]c3ccccc3c12.O=P(O)(O)O (centres undefined),active
8,C[C@@H]1CN([C@H](C)CO)C(=O)c2cccc(NC(=O)Nc3ccc4c(c3)OCO4)c2O[C@H]1CN(C)S(C)(=O)=O,inactive
9,COc1ccc(NC(=O)Nc2ccc3c(c2)C(=O)N([C@@H](C)CO)C[C@H](C)[C@@H](CN(C)S(=O)(=O)c2cccs2)OCCCC[C@@H](C)O3)cc1,active
10,C[C@@H]1CN([C@H](C)CO)C(=O)c2cc(NC(=O)Nc3ccc4c(c3)OCO4)ccc2O[C@@H]1CN(C)Cc1ccc(Cl)c(Cl)c1,inactive
11,C[C@H](CO)N1C[C@H](C)[C@@H](CN(C)CC2CCCCC2)Oc2ccc(NC(=O)Nc3ccc(F)cc3)cc2C1=O,inactive
12,C[C@@H]1CN([C@H](C)CO)C(=O)c2cc(NS(C)(=O)=O)ccc2O[C@@H](C)CCCCO[C@@H]1CN(C)C(=O)c1ccncc1,inactive
13,O=C(Nc1ccc(C(=O)Nc2ccc(C(=O)Nc3ccc(S(=O)(=O)O)c4cc(S(=O)(=O)O)cc(S(=O)(=O)O)c34)cc2)cc1)Nc1ccc(C(=O)Nc2ccc(C(=O)Nc3ccc(S(=O)(=O)O)c4cc(S(=O)(=O)O)cc(S(=O)(=O)O)c34)cc2)cc1,inactive
14,C[C@@H]1CCCCO[C@H](CN(C)C(=O)Nc2cccc3ccccc23)[C@H](C)CN([C@@H](C)CO)C(=O)c2cc(NC(=O)c3ccncc3)ccc2O1,inactive
15,C[C@H]1CC(=O)Nc2c1c(N)nn2C,inactive
16,C[C@@H]1CN([C@@H](C)CO)C(=O)c2cc(NC(=O)NC3CCCCC3)ccc2O[C@@H](C)CCCCO[C@H]1CN(C)C(=O)C1CCCCC1,active
17,CCc1nc2ccc(C(=O)Nc3cccc(OCC(=O)N(C)C)c3)cn2c1N(C)Cc1cc2ccccc2s1,inactive
18,C[C@@H]1CN([C@@H](C)CO)C(=O)Cc2cc(NC(=O)Nc3ccc(C(F)(F)F)cc3)ccc2O[C@@H]1CN(C)Cc1ccc(C(=O)Nc2ccccc2N)cc1,active
19,O=C1NC(=O)[C@@]2(CC[C@H](C(=O)O)C2)N1,inactive
